Calls of active or inactive are those of the source.
Key:
[1] = compound effects on lung adenocarcinoma cell viability – A549, calcein-AM fluorescence, 48 h, basal, profiling panel (AID 1162); conditions: higher = more signal
[2] = compound effects on differentiated 3T3-L1 adipocyte viability – cell-based, 3T3-L1 adipocytes, calcein-AM fluorescence, 48 h, basal, profiling panel (AID 1163); conditions: 3T3-L1 adipocytes viability, higher = more signal
[3] = compound effects on hepatocellular carcinoma cell viability – HepG2, calcein-AM fluorescence, 48 h, basal, profiling panel (AID 1164); conditions: higher = more signal
[4] = compound effects on multiple myeloma cell viability – MM1S, calcein-AM fluorescence, 48 h, basal, profiling panel (AID 1165); conditions: higher = more signal
[5] = calcein-AM signal in unstimulated myeloma cells – cell-based, calcein-AM fluorescence, 48 h, PK04 Diversity Set, profiling panel (AID 1166); conditions: RPMI8226 myeloma viability, higher = more signal;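 also: cells grown under basal conditions without added stimulus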
[6] = JC-1 mitochondrial signal, unstimulated HepG2 cells – cell-based, JC-1 fluorescence, 24 h, 100 nL compound, profiling panel (AID 1167); conditions: HepG2 mitochondrial potential, higher = more signal
[7] = JC-1 mitochondrial signal, unstimulated adipocytes – cell-based, JC-1 fluorescence, 3T3-L1 adipocytes, 24 h, 100 nL compound, profiling panel (AID 1168); conditions: JC-1 mitochondrial fluorescence, higher = more signal, called active from +8 up or from −8 down
[8] = JC-1 mitochondrial signal, unstimulated myeloma cells – cell-based, JC-1 fluorescence, RPMI8226, 24 h, 100 nL compound, profiling panel (AID 1169); conditions: JC-1 mitochondrial potential fluorescence, higher = more signal
[9] = JC-1 mitochondrial signal, unstimulated MM1S myeloma – cell-based, JC-1 fluorescence, 24 h, 100 nL compound, profiling panel (AID 1170); conditions: MM1S mitochondrial potential, higher = more signal
[10] = resazurin metabolic signal in A549 cells – cell-based, resazurin fluorescence, 24 h, PK04 Diversity Set, profiling panel (AID 1171); conditions: A549 viability, higher = more signal, called active from +8 up or from −8 down
Also: test concentration not given here.

SMILES | z-score [1] | z-score [2] | z-score [3] | z-score [4] | z-score [5] | z-score [6] | z-score [7] | z-score [8] | z-score [9] | z-score [10]
O=C1O[C@@H](c2ccccc2)[C@@H](c2ccccc2)N2[C@@H](c3ccc(OCCO)cc3)[C@]3(C(=O)Nc4ccc(C#CCCO)cc43)[C@@H](C(=O)NC[C@H](O)c3ccccc3)[C@H]12 | 0.225 | -0.0616 | 0.808 | -0.301 | 0.407 | -0.821 | -1.33 (inactive) | -0.479 | -0.468 | -0.293 (inactive)
NC(=O)[C@@H]1[C@H]2C(=O)O[C@H](c3ccccc3)[C@H](c3ccccc3)N2[C@H](c2ccc(O)cc2)[C@@]12C(=O)Nc1ccc(C#CC3=CCCCC3)cc12 | -1.42 | -0.0881 | -5.06 | -3.27 | -4.17 | -3.59 | -1.58 (inactive) | -0.88 | -1.94 | -0.274 (inactive)
O=C1OCC=C[C@H]2OC34C=CCN(Cn5nnc6ccccc65)C(=O)[C@H]3N(CCCCCO)C(=O)[C@@H]4[C@@H]12 (stereo not given in full) | -0.382 | 0.188 | -0.609 | 0.823 | 0.903 | -0.0737 | -0.135 (inactive) | 0.205 | 0.183 | -0.301 (inactive)
CCOC(=O)C[C@H]1[C@H](OC(=O)c2ccc(-c3ccccc3)cc2)[C@@H](NC(=O)c2ccccc2)c2cc(OCCCO)ccc2N1C(=O)Cc1ccc(OC)cc1 | 0.437 | 0.0615 | 0.66 | -0.536 | -0.345 | 2.23 | 0.285 (inactive) | 0.157 | 0.617 | -0.0451 (inactive)
C=CC[C@@]1(C(=O)N2CCCCC2)N=C(c2ccc(OCCCO)cc2)O[C@@H]1c1ccccc1N=[N+]=[N-] | -0.637 | 2.03 | -0.441 | -1.23 | -2.71 | 1.02 | 1.21 (inactive) | -0.982 | -1.66 | -1.5 (inactive)
O=C(CS)NCCCCCNC(=O)[C@@H]1C[C@@H]2C(=O)NCC(=O)N2[C@@H]1c1cccc(OCCO)c1 | 0.686 | 0.45 | 0.938 | 0.231 | 0.842 | 1.85 | -0.102 (inactive) | -0.738 | -0.249 | -0.696 (inactive)
O=C1NC(=O)C2C1C=CC(C(O)C=Cc1ccc([N+](=O)[O-])cc1)N2Nc1ccc(Cl)cc1Cl (stereo not given) | -0.352 | -0.122 | -0.3 | -1.47 | -1.4 | -0.5 | -0.726 (inactive) | -1.02 | -0.873 | -0.428 (inactive)
C=CC[C@]1(C(=O)N2CCOCC2)N=C(c2ccc(OCCCO)cc2)O[C@H]1c1ccccc1N=[N+]=[N-] | 0.0797 | 0.816 | -0.0586 | -0.094 | -1.8 | 1.23 | 1.17 (inactive) | -0.733 | -1.44 | -0.441 (inactive)
CCN(CC)c1ccc(N2CC=CC34O[C@@H]5/C=C\CCC(C)OC(=O)C5[C@H]3C(=O)N(CCCCCO)[C@@H]4C2=O)cc1 (stereo not given in full) | 0.192 | -0.743 | 0.0376 | 1.56 | -0.863 | 0.423 | 0.158 (inactive) | -0.0486 | 1.29 | 0.697 (inactive)
CCCCCCc1nc(-c2ccc(-c3ccc(Cl)c(Cl)c3)o2)c(C)c2c1[Si](C(C)C)(C(C)C)OC2 | -2.55 | 0.438 | -1.55 | -3.25 | -4.25 | -3.26 | 0.113 (inactive) | -0.977 | -1.68 | -0.312 (inactive)
COC(=O)c1c(CC[C@@H](CO)NC(=O)N[C@H](Cc2ccccc2)Cn2cc(-c3ccccn3)nn2)oc(C(C)=O)c1C(=O)OC | 0.372 | 0.337 | -0.362 | 0.258 | -0.406 | -0.607 | -0.821 (inactive) | -0.0316 | -0.131 | -0.533 (inactive)
C=CCNC(=O)[C@@H]1[C@H]2C(=O)O[C@H](c3ccccc3)[C@H](c3ccccc3)N2[C@H](c2ccc(OCCO)cc2)[C@@]12C(=O)N(C(=O)OCCOC)c1ccc(C#CCC(C(=O)OC)C(=O)OC)cc12 | -0.906 | 0.445 | -0.713 | -1.85 | -1.34 | 0.366 | 0.0731 (inactive) | -0.799 | -1.16 | 0.185 (inactive)
COc1ccc(-c2cc3c(c(Cc4ccccc4)n2)[Si](C(C)C)(C(C)C)OC3)cn1 | -0.103 | -0.19 | 0.147 | -0.494 | -1.37 | -0.914 | -1.19 (inactive) | -0.346 | 0.488 | 2.17 (inactive)
COC(=O)C(CC#Cc1ccc2c(c1)[C@]1(C(=O)N2)[C@H](c2ccc(O)cc2)N2[C@H](c3ccccc3)[C@H](c3ccccc3)OC(=O)[C@H]2[C@@H]1C(=O)N1CCN(c2ncccn2)CC1)C(=O)OC | -0.112 | -0.274 | 0.9 | -2.43 | -4.48 | -0.758 | 0.999 (inactive) | -1.07 | -2.02 | -0.558 (inactive)

— PubChem BioAssay
